Results on 5 compounds are retold here after PubChem BioAssay AID624453 (National Center for Advancing Translational Sciences (NCATS), 2012).

Activity calls are given as the source filed them. The call rests on the fitted dose curve; in most records, active means well fitted curve in the direction sought with a large enough effect; inactive means no such curve, though single readings can be large or run the other way.

Sequence of D(2) dopamine receptor (Homo sapiens) (P14416 whole entry, looked up): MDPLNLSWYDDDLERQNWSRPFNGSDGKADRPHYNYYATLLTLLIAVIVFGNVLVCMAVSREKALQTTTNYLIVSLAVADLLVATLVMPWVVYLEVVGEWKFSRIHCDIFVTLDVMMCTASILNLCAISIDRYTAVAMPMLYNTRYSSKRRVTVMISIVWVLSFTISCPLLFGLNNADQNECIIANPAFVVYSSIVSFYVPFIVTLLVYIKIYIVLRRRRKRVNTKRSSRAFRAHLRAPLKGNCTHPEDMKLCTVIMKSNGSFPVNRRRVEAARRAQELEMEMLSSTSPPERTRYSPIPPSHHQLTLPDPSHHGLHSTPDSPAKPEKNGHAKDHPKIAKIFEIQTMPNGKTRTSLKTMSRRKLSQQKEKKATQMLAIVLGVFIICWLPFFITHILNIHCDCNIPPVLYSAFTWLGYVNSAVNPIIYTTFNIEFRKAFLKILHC

The experiment concerns the target D(2) dopamine receptor (Homo sapiens) (UniProt P14416). Put plainly: HTS Assay for Allosteric Antagonists of the Human D2 Dopamine Receptor: Hit Validation in primary assay. The following applies: HEK293 TREx D2, calcium flux, dopamine EC80 antagonism; series mostly up to 41.8 µM. An excerpt:
Dopamine receptors (DARs) are involved in the etiology and/or therapy of a number of neuropsychiatric and endocrine disorders. For instance, all receptor-based antiparkinsonian drugs work via stimulating the D2 DAR subtype whereas all FDA-approved antipsychotic agents are antagonists of this receptor. […] There are three different types of allosteric modulators that we are seeking, two of which will stimulate or augment receptor signaling, allosteric agonists and potentiators, while the third, allosteric antagonists, will attenuate receptor signaling. The present primary screening assay measures compound antagonism after an EC80 addition of dopamine by tracking calcium flux in a […], inducible Hek293 Trex D2 cell line. NIH Chemical Genomics Center [NCGC] NIH Molecular Libraries Probe Centers Network [MLPCN] MLPCN Grant: NS064831 Assay Submitter (PI): David Sibley
Freshly passaged cells are plated in 1536 well black, clear bottom plates at a density of 4000 cells/well in 3 ul of complete media containing 1x tetracycline inducer. After an overnight incubation at 30 C in 5% CO2, cells are loaded with 2 ul of the no wash Calcium Assay Kit (ABD Bioquest) and incubated at room temperature for 30 to 90 minutes before it's read.
On the technique in general: Calcium flux is commonly read through the fluorescence of an indicator in the cells.
Take `NNCc1ccccc1`: the result was inactive.
With `CCN1C[C@@]2(C)CC[C@@H](OC)[C@@]34C2C(O)[C@@]2(OCO[C@]25CC(OC)C2C[C@@]3(O)C5C2O)C14` (stereo not given in full) the entry was “inactive”; with `CC(N)C(O)c1ccc(O)c(O)c1` (stereo not given), “inactive”; with `CN1C2CC(OC(=O)C(CO)c3ccccc3)CC1C(O)C2` (stereo not given), “inactive”.
With `CC1C(=O)OC2O[C@]3(C)CC[C@H]4C(C)CCC1[C@]24OO3` (stereo not given in full) the entry was “inactive”.
